Columns and labels:
Test in all cases: DAPPL (digital affinity profiling via proximity ligation, sequencing); 10 mM Tris-HCl pH 7.5, 50 mM NaCl, 1 mM DTT, 4% glycerol, room temperature, 30 min; GST-TFs on glutathione beads, 16-mer random dsDNA library, 0.1% formaldehyde crosslink after washing; high values mean tight binding
[1] = biological target: T1, FEV (Homo sapiens, UniProt Q99581 1-238); conditions: protein: recombinant; tags: N-terminal GST; dsDNA, one strand shown
T1 sequence: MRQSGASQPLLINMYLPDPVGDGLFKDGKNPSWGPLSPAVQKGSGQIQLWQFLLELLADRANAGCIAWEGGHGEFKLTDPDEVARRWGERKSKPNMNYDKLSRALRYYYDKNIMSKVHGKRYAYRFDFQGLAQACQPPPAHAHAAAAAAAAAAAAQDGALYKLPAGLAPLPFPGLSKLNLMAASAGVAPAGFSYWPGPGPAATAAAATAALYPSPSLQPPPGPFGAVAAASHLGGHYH
In short: (§1)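 Each value of binding signal is a hexamer's read frequency for a factor divided by the same hexamer's frequency in the tag-only sample. Barcoded, bead-captured GST fusions of human transcription factors made in yeast were pooled with that sample and incubated with 200 nmole of a random double-stranded 16-mer DNA library in Tris/NaCl/DTT/glycerol buffer at room temperature for 30 min. Washing, 0.1% formaldehyde crosslinking, proximity ligation, PCR and Illumina NextSeq500 sequencing followed.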

[2] = biological target: ETV5 (Homo sapiens, UniProt P41161 1-510); conditions: protein: recombinant; tags: N-terminal GST; dsDNA, one strand shown
Chain of ETV5 (P41161 whole entry): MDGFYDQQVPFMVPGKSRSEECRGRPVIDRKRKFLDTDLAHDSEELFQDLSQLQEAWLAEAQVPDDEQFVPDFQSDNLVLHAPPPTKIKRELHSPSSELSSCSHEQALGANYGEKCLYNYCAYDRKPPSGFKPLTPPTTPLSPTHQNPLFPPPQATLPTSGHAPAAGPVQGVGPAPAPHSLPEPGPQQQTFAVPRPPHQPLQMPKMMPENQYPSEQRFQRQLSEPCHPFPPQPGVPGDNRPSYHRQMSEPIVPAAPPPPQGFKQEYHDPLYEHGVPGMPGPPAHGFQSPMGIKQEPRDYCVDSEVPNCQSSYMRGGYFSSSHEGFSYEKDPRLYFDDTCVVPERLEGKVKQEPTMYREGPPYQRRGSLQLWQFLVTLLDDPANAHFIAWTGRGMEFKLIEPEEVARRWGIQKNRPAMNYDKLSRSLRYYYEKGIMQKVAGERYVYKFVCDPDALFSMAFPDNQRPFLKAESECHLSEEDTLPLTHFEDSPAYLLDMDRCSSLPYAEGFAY
In short: as §1

[3] = biological target: HSF1 (Homo sapiens, UniProt Q00613 1-529); conditions: protein: recombinant; tags: N-terminal GST; chain copies: 3; dsDNA, one strand shown
Chain of HSF1 (Q00613 whole entry): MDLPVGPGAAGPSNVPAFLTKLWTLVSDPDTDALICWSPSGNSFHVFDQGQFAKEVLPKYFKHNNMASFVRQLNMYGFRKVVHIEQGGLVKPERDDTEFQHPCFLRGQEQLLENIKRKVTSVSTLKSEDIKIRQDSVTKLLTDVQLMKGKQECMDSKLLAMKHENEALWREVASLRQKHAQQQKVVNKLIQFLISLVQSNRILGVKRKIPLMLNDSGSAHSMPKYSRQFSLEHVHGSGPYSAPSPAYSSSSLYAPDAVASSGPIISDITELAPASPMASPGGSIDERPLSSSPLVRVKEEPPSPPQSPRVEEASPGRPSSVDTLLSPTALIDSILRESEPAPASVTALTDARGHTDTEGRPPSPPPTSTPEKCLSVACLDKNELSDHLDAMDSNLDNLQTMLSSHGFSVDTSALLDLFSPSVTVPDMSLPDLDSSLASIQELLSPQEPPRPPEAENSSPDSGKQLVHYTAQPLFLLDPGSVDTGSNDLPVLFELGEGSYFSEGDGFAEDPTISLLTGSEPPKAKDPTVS
In short: as §1

[4] = biological target: T2, SPIC (Homo sapiens, UniProt Q8N5J4 1-248); conditions: protein: recombinant; tags: N-terminal GST; dsDNA, one strand shown
T2 sequence: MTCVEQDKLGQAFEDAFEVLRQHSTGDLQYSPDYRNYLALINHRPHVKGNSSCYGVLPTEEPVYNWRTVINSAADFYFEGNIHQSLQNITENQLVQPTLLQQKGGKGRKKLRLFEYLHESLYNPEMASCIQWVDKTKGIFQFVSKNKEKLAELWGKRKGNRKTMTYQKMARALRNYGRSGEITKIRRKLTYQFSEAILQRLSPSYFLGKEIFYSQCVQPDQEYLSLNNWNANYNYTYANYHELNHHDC
In short: as §1

[5] = biological target: ELF4 (Homo sapiens, UniProt Q99607 1-663); conditions: protein: recombinant; tags: N-terminal GST; dsDNA, one strand shown
Chain of ELF4 (Q99607 whole entry): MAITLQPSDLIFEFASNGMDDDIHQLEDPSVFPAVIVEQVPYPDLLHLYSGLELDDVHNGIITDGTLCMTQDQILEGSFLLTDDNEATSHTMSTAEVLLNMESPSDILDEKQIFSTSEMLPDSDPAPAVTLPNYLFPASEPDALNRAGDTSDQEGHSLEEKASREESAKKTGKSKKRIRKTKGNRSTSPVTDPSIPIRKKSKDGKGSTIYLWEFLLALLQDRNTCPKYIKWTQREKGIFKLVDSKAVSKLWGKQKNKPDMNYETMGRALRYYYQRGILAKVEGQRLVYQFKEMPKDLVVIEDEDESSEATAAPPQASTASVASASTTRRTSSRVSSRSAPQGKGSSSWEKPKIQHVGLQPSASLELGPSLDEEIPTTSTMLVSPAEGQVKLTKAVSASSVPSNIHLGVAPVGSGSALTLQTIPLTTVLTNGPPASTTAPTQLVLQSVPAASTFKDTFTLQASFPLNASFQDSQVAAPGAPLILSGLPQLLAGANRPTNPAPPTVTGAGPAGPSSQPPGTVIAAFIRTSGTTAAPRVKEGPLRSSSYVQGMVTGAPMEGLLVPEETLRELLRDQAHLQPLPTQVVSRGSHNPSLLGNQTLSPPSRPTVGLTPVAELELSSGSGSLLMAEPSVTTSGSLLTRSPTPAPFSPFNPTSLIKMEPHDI
In short: as §1

[6] = biological target: T3, ELK4 (Homo sapiens, UniProt P28324-2 1-405); conditions: protein: recombinant; tags: N-terminal GST; dsDNA, one strand shown
T3 sequence: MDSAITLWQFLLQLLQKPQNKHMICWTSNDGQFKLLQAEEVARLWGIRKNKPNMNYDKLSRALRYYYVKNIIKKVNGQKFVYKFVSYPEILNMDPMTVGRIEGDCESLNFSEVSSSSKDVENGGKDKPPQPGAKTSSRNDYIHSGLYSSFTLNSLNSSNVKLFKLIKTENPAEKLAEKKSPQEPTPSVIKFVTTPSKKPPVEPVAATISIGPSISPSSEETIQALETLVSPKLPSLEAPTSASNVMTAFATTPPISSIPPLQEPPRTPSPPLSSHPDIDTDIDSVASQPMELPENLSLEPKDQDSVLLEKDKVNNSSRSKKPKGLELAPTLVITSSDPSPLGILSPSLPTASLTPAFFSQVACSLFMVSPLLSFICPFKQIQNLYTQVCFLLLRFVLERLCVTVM
In short: as §1

[7] = biological target: T4, ETV2 (Homo sapiens, UniProt O00321 1-342); conditions: protein: recombinant; tags: N-terminal GST; dsDNA, one strand shown
T4 sequence: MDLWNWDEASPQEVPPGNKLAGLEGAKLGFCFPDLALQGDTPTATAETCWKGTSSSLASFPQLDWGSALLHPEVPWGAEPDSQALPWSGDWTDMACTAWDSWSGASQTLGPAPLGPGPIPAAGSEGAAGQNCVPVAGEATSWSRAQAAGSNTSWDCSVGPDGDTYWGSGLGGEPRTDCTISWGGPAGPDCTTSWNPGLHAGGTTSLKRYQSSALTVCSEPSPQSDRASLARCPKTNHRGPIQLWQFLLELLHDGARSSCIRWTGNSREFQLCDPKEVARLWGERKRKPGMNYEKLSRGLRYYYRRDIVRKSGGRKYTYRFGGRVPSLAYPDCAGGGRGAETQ
In short: as §1

[8] = biological target: T5, ELF3 (Homo sapiens, UniProt P78545 1-371); conditions: protein: recombinant; tags: N-terminal GST; dsDNA, one strand shown
T5 sequence: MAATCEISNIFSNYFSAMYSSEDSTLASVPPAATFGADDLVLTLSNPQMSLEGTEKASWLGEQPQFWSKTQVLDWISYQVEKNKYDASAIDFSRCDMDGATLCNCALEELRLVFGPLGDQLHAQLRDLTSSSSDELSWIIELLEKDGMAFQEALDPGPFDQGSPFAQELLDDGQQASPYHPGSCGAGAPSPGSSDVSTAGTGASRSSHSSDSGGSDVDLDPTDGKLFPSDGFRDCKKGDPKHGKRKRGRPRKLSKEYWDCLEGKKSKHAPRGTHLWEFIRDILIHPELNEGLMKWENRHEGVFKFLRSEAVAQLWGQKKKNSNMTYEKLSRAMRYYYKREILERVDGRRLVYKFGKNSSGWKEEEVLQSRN
In short: as §1

[9] = biological target: CRX (Homo sapiens, UniProt O43186 1-299); conditions: protein: recombinant; tags: N-terminal GST; dsDNA, one strand shown
Chain of CRX (O43186 whole entry): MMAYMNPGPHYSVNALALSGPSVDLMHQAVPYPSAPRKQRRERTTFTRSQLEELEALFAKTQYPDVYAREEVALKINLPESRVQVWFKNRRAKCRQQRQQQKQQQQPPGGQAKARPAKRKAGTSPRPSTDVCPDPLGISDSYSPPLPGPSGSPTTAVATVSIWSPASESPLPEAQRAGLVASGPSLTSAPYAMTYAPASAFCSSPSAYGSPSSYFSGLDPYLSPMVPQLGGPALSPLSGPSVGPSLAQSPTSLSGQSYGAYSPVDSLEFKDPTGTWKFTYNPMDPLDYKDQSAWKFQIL
In short: as §1

[10] = biological target: ETV1 (Homo sapiens, UniProt P50549 1-477); conditions: protein: recombinant; tags: N-terminal GST; dsDNA, one strand shown
Chain of ETV1 (P50549 whole entry): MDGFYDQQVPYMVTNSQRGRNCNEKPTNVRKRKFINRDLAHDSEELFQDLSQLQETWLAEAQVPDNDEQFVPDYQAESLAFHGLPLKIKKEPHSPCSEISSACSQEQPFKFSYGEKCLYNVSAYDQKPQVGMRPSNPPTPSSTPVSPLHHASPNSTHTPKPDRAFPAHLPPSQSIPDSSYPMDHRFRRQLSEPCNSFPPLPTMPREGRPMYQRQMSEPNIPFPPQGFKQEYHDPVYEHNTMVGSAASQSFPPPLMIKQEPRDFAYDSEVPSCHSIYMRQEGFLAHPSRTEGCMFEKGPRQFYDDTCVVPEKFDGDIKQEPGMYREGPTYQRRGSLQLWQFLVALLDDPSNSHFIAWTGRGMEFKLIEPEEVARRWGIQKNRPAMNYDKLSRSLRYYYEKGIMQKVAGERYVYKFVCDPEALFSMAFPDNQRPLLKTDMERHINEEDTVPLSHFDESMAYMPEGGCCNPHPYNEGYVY
In short: as §1

[11] = biological target: T6, ERF (Homo sapiens, UniProt P50548 1-548); conditions: protein: recombinant; tags: N-terminal GST; dsDNA, one strand shown
T6 sequence: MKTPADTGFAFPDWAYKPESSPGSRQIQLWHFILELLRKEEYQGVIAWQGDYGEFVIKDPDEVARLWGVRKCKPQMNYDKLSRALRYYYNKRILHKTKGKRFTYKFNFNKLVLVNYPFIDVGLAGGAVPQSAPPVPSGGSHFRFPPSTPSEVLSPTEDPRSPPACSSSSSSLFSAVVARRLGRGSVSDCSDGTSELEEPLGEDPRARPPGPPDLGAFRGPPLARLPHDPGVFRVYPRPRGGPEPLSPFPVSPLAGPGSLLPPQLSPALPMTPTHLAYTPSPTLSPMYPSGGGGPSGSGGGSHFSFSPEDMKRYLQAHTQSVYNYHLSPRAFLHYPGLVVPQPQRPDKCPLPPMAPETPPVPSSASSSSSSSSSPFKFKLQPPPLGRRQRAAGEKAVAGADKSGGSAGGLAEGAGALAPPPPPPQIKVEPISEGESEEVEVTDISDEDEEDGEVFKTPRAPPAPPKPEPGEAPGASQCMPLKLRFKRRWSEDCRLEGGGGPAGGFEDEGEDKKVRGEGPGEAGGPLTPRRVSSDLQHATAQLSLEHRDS
In short: as §1

[12] = biological target: T7, ETV3L (Homo sapiens, UniProt Q6ZN32 1-361); conditions: protein: recombinant; tags: N-terminal GST; dsDNA, one strand shown
T7 sequence: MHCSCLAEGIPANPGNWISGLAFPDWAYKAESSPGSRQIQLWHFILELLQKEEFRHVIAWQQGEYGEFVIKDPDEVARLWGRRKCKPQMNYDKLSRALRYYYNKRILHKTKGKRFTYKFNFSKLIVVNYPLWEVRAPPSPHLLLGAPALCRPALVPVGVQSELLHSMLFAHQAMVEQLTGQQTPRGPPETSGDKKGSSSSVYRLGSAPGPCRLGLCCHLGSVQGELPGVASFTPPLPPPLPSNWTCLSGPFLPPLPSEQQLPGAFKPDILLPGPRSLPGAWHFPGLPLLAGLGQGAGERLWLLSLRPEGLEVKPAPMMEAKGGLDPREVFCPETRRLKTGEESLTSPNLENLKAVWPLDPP
In short: as §1

[13] = biological target: T8, ETS2 (Homo sapiens, UniProt P15036 1-469); conditions: protein: recombinant; tags: N-terminal GST; dsDNA, one strand shown
T8 sequence: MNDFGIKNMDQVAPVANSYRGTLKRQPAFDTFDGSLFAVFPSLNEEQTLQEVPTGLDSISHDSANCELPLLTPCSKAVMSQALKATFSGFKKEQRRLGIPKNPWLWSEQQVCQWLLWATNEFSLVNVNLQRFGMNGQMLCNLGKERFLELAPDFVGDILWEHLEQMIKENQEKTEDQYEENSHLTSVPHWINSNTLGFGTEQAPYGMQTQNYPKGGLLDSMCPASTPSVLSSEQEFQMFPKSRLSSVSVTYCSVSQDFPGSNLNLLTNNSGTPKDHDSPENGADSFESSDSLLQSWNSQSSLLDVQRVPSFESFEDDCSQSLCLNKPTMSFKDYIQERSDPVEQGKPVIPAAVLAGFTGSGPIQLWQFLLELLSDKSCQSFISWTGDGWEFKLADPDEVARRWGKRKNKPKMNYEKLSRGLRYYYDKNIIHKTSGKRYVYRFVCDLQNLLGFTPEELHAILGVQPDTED
In short: as §1

[14] = biological target: T9, SPDEF (Homo sapiens, UniProt O95238 1-335); conditions: protein: recombinant; tags: N-terminal GST; dsDNA, one strand shown
T9 sequence: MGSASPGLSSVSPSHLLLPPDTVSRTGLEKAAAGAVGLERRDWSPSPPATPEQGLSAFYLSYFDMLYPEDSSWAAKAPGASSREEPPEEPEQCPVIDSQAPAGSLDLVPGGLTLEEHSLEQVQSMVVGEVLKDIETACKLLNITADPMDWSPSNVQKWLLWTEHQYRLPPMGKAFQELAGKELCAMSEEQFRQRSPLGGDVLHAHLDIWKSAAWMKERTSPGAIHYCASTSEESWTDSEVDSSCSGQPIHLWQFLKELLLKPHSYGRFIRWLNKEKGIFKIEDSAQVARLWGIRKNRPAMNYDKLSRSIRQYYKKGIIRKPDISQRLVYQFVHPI
In short: as §1

[15] = biological target: T10, ETV7 (Homo sapiens, UniProt Q9Y603 1-341); conditions: protein: recombinant; tags: N-terminal GST; dsDNA, one strand shown
T10 sequence: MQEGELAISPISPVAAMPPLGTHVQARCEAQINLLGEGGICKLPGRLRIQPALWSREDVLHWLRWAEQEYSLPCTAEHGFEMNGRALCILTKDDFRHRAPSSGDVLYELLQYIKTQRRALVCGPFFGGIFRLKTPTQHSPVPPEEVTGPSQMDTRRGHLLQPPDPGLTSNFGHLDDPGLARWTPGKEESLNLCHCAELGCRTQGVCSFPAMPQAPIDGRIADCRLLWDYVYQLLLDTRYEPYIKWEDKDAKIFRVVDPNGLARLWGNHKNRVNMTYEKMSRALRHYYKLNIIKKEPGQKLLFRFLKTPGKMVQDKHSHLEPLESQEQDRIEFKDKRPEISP
In short: as §1

[16] = biological target: T11, ELF5 (Homo sapiens, UniProt Q9UKW6-2 1-255); conditions: protein: recombinant; tags: N-terminal GST; dsDNA, one strand shown
T11 sequence: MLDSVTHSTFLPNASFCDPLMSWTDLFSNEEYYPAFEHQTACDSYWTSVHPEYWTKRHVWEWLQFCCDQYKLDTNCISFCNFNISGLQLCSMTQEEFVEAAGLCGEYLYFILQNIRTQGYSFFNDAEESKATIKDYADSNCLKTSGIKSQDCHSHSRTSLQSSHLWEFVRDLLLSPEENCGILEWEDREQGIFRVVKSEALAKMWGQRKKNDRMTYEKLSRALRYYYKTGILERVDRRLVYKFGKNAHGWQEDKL
In short: as §1

[17] = biological target: T12, ETV3 (Homo sapiens, UniProt P41162-2 1-143); conditions: protein: recombinant; tags: N-terminal GST; dsDNA, one strand shown
T12 sequence: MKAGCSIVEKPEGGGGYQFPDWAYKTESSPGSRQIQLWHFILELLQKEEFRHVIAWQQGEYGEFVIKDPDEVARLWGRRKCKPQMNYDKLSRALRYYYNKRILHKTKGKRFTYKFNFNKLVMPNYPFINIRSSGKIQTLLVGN
In short: as §1

[18] = biological target: ETV6 (Homo sapiens, UniProt P41212 1-452); conditions: protein: recombinant; tags: N-terminal GST; dsDNA, one strand shown
Chain of ETV6 (P41212 whole entry): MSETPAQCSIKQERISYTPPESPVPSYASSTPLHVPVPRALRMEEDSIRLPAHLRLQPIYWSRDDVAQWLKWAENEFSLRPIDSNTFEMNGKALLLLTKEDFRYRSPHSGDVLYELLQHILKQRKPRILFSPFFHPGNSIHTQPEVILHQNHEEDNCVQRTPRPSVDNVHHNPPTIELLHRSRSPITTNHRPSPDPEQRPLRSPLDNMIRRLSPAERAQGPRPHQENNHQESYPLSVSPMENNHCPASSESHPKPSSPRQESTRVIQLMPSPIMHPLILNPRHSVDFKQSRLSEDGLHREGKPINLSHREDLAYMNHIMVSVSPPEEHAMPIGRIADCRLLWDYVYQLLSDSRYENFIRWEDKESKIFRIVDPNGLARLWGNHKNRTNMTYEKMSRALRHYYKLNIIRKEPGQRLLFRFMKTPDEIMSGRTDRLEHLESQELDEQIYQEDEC
In short: as §1

CTGCAT was tested, and the binding signal [1] was 1.54 fold enrichment (6-mer frequency, TF over GST control), the binding signal [2] was 1.46 fold enrichment (6-mer frequency, TF over GST control) and the binding signal [3] was 1.12 fold enrichment (6-mer frequency, TF over GST control). The binding signal [4] was 1.32 fold enrichment (6-mer frequency, TF over GST control), the binding signal [5] was 1.43 fold enrichment (6-mer frequency, TF over GST control) and the binding signal [6] was 1.39 fold enrichment (6-mer frequency, TF over GST control). For the same sequence, the binding signal [7] was 1.28 fold enrichment (6-mer frequency, TF over GST control), the binding signal [8] was 1.4 fold enrichment (6-mer frequency, TF over GST control) and the binding signal [9] was 1.12 fold enrichment (6-mer frequency, TF over GST control). For the same sequence, the binding signal [10] was 1.29 fold enrichment (6-mer frequency, TF over GST control), the binding signal [11] was 1.38 fold enrichment (6-mer frequency, TF over GST control) and the binding signal [12] was 1.66 fold enrichment (6-mer frequency, TF over GST control). For the same sequence, the binding signal [13] was 1.4 fold enrichment (6-mer frequency, TF over GST control), the binding signal [14] was 1.57 fold enrichment (6-mer frequency, TF over GST control) and the binding signal [15] was 1.41 fold enrichment (6-mer frequency, TF over GST control). The binding signal [16] was 1.29 fold enrichment (6-mer frequency, TF over GST control), the binding signal [17] was 1.24 fold enrichment (6-mer frequency, TF over GST control) and the binding signal [18] was 1.25 fold enrichment (6-mer frequency, TF over GST control).

— PMC7862700, “An all-to-all approach to the identification of sequence-specific readers for epigenetic DNA modifications on cytosine”
